The list is not random: actives were taken first. Their share in the collection is about 8.1%.
KB-3-1 tox: KB-3-1 parental cell cytotoxicity. 400,000 tested, 1.4% active. Potency, µM (series often up to 46.1 µM), hits mostly cytotoxic. AID 1347075. KB-3-1 viability, CellTiter-Glo ATP luminescence, 72 h; also: nearly all actives have a fitted effect of over 60% in size
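Using CellTiter-Glo luminescence, growth of non-resistant KB-3-1 adenocarcinoma cells is assessed 72 h after pin-tool compound addition at 37 °C. Normalized responses across the concentration series yield fitted curves.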
KB-V1 MDR tox: KB-V1 MDR subline cytotoxicity; KB-V1 MDR cells viability, CellTiter-Glo, 72 h; Potency, µM (top dose mostly 46.1 µM), usual class: cytotoxic; 400,000 tested, 3.4% active; AID 1347076; also: nearly all actives have a fitted effect of over 60% in size
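qHTS viability screen in drug-selected KB-V1 MDR cells: 72 h compound treatment at 37 degrees C, ATP luminescence end point.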
MCF10A rereplic: DNA re-replication induction in MCF 10a cells. MCF 10A DNA re-replication, Hoechst nuclear intensity, 48 h. Potency, µM (doses to about 46.1 µM), actives largely listed as activators. 350,000 tested, 2.9% active. AID 624296; also: nearly all actives have a fitted effect of over 50% in size
SW480 rerep: induces DNA re-replication in SW480 colon adenocarcinoma cells; Potency, µM (highest dose often 46.1 µM), hits mostly activators; 340,000 tested, 1.8% active; AID 624297; SW480 DNA re-replication, Hoechst DNA content imaging, 48 h; also: nearly all actives have a fitted effect of over 55% in size
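Treated cells incubate 48 hr (37 C, 5% CO2), are stained 40 min with Hoechst, and nuclear fluorescence is enumerated; a rise in nuclei with high DNA signal marks re-replication.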
ELG1 repair inh: ELG1-dependent DNA repair inhibition; HEK293T ELG1-luciferase reporter, luminescence, 16 h; DNA damage induced by 5-fluorouridine; 330,000 tested, 2.3% active; AID 504467; Potency, µM (series often up to 46.1 µM), most hits filed as inhibitors; also: nearly all actives have a fitted effect of over 55% in size
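Quantitative HTS, concentration-response format. 2,000 cells/well co-treated with 5-fluorouridine and compound, 16 hr in 5% CO2 at 37 °C; ONE-Glo luminescence read after 30 min.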
Of the large screens only hits and unclear results are named; the others gave an inactive call. Calls follow the shape of the dose curve; as a rule, active = well fitted curve in the direction sought with a large enough effect; inconclusive = small, poorly fitted or top-dose-only effect, or another doubt; inactive = no such curve, though single readings can be large; an effect the other way counts as inactive or inconclusive.

CCOC(=O)N1CCC(NC(=O)c2ccc3c(c2)N=C(C)c2c(C)ccc(C)c2S3)CC1	KB-3-1 tox 2.1µM, KB-V1 MDR tox 5.2µM, SW480 rerep 7.3µM, ELG1 repair inh inconclusive
CC1=NN(C(=S)Nc2ccccc2)C(c2ccccc2)C1 (stereo not drawn)	ELG1 repair inh inconclusive
CCOc1cc(C(=O)OCC(=O)Nc2cccc(S(=O)(=O)NC3=NCCCCC3)c2)cc(OCC)c1OCC	KB-V1 MDR tox 8.2µM, ELG1 repair inh inconclusive
COc1ccccc1-c1cc(C(F)(F)F)nc(S(=O)(=O)CCCC(=O)N2CCCCC2C)n1 (stereo not drawn)	KB-3-1 tox inconclusive, MCF10A rereplic 3.98µM, SW480 rerep inconclusive, ELG1 repair inh inconclusive
CCN(CC)S(=O)(=O)c1cc([N+](=O)[O-])ccc1NNC(=O)Nc1ccc(F)cc1	KB-3-1 tox inconclusive, MCF10A rereplic 23µM, ELG1 repair inh inconclusive
CCOCCCN(C(=O)CCC(=O)Nc1cc(C)on1)C(C(=O)NC(C)(C)CC)c1cccc(OC)c1OC (stereo not drawn)	MCF10A rereplic inconclusive
Cc1n[nH]c(C)c1N=Nc1ccc(Br)cc1	KB-3-1 tox 16µM, KB-V1 MDR tox inconclusive, MCF10A rereplic inconclusive
C[C@H](CO)N1C[C@H](C)[C@@H](CN(C)S(C)(=O)=O)Oc2c(NC(=O)Nc3ccc4c(c3)OCO4)cccc2C1=O	none
Cc1ccc(S(=O)(=O)N2CCN(CC(=O)NC3CCCc4ccccc43)CC2)c(C)c1 (stereo not drawn)	KB-V1 MDR tox 4.11µM, SW480 rerep inconclusive, ELG1 repair inh inconclusive
Cc1cc(NC(=O)c2ccccc2-c2ccccc2C(=O)O)no1	KB-3-1 tox inconclusive
COc1cccc(C2C3=C(CC(C)(C)CC3=O)OC(N)=C2[N+](=O)[O-])c1 (stereo not drawn)	none
CCOc1ccc(-n2c(SCc3cc(=O)oc4cc(C)ccc34)nnc2-c2cccnc2)cc1	KB-V1 MDR tox inconclusive
COc1ccc(S(=O)(=O)N2c3ccccc3OCC2C)cc1 (stereo not drawn)	KB-3-1 tox 1.2µM, KB-V1 MDR tox inconclusive, MCF10A rereplic 1.3µM, SW480 rerep 2.6µM, ELG1 repair inh inconclusive
CC(C)(C)OC(=O)NCCCC[C@H](NC(=O)c1[nH]cnc1C(=O)Nc1ccc(CNC(=O)OC(C)(C)C)cc1)C(=O)OC(C)(C)C	MCF10A rereplic 4.11µM, ELG1 repair inh inconclusive
COc1ccccc1CNC(=O)Cn1c(=O)oc2cc(S(=O)(=O)N3CCC(C)CC3)ccc21	KB-3-1 tox 18.4µM (no result: MCF10A rereplic, SW480 rerep, ELG1 repair inh)
O=C(CN1C(=O)COc2ccccc21)N(Cc1ccc2c(c1)OCO2)CC1CCCO1 (stereo not drawn)	KB-V1 MDR tox 4.1µM, MCF10A rereplic inconclusive
CCOc1cc([N+](=O)[O-])cc(/C=N/NC(=O)c2c(-c3ccccc3)noc2C)c1O	KB-3-1 tox inconclusive, KB-V1 MDR tox inconclusive, SW480 rerep 8.2µM, ELG1 repair inh inconclusive
COc1ccc(/C=C2/C(=O)OCc3cc(OC)c(OC)cc32)cc1	KB-3-1 tox inconclusive, KB-V1 MDR tox 3.66µM, MCF10A rereplic inconclusive, SW480 rerep 4.11µM
CC1(C)CC2CC(C)(CN2C(=O)NC(=O)c2ccccc2)C1 (stereo not drawn)	KB-V1 MDR tox inconclusive
Cc1cccc(Nc2nnc(-c3ccc(N4CCOCC4)c([N+](=O)[O-])c3)c3ccccc23)c1	KB-3-1 tox inconclusive, ELG1 repair inh 8.2µM
Cc1cc(NC(=O)COc2ccc(Cl)cc2Cl)n(-c2ccccc2)n1	KB-V1 MDR tox inconclusive, ELG1 repair inh inconclusive
O=C(Nc1ccc(Br)cn1)c1ccc(Br)s1	KB-3-1 tox inconclusive, KB-V1 MDR tox 23.1µM, MCF10A rereplic 18.4µM, SW480 rerep 8.2µM, ELG1 repair inh inconclusive
Nc1ccccc1-c1ccc([N+](=O)[O-])cc1	KB-3-1 tox inconclusive, MCF10A rereplic 23.1µM, SW480 rerep inconclusive (no result: ELG1 repair inh)
COc1ccc(CC(=O)OCC(=O)N2N=C(c3ccccc3)CC2c2ccc(OC)cc2)cc1 (stereo not drawn)	KB-V1 MDR tox 20.6µM, MCF10A rereplic inconclusive
O=C(Nc1ccc(Cl)cc1F)C1CC(=O)N(Cc2ccco2)C1 (stereo not drawn)	none
COc1ccccc1NC(=S)N(Cc1cccs1)C1CCCC1	ELG1 repair inh inconclusive
CCC(=NCc1ccco1)c1c(C(F)(F)F)[nH]n(-c2nc3ccccc3s2)c1=O	KB-V1 MDR tox 21µM, ELG1 repair inh inconclusive
O=C(Nc1nnc(C2CC2)o1)c1ccc(S(=O)(=O)N2CCCCC2)cc1	KB-3-1 tox inconclusive
COC(=O)CNC(=O)c1ccc(F)cc1	none
O=C(N/N=C/c1ccc2c(c1)OCO2)C1COc2ccccc2O1 (stereo not drawn)	KB-V1 MDR tox 10µM
COc1cc(-c2nnc(-c3cc(OC)c(OC)c(OC)c3)o2)cc(OC)c1OC	KB-3-1 tox inconclusive, ELG1 repair inh 8.2µM
COc1ccc(C(=O)CN2C3=NCCCN3c3ccccc32)cc1OC	SW480 rerep 0.259µM, ELG1 repair inh inconclusive
CCC(C)NS(=O)(=O)c1ccc(S(=O)(=O)N(CC(=O)Nc2ccccc2)Cc2ccco2)cc1 (stereo not drawn)	ELG1 repair inh 18µM
CN(C1CCCCC1)S(=O)(=O)c1ccc(S(=O)(=O)N(CC(=O)Nc2ccccc2)C2CC2)cc1	SW480 rerep 3.66µM
Cc1c(NC(=O)C(F)(F)F)ccc2nc3c(=O)n(C)c(=O)n(C)c3nc12	KB-V1 MDR tox 13µM (no result: MCF10A rereplic, SW480 rerep, ELG1 repair inh)
CC1=C(C)CC(C(=O)NNC(=O)c2cccc(Cl)c2)C(C(=O)O)C1 (stereo not drawn)	none
CC(=O)Nc1c(-c2ccccc2)c2cc(Br)ccc2[nH]c1=O	MCF10A rereplic 0.731µM
O=c1c2cc3c(cc2n(Cc2cccc(Cl)c2)c(=O)n1Cc1nc(-c2ccccc2)no1)OCO3	none (no result: MCF10A rereplic, SW480 rerep, ELG1 repair inh)
O=c1cc(-c2ccc(Cl)cc2)[nH]c2ccccc12	KB-3-1 tox inconclusive, MCF10A rereplic 15µM, SW480 rerep inconclusive
Cn1ncc2c(Nc3ccc(Br)cc3)nc(Nc3ccc(Br)cc3)nc21	MCF10A rereplic inconclusive, ELG1 repair inh 23µM
COc1ccc(NC(=S)NCc2ccccc2Cl)c(OC)c1	KB-V1 MDR tox inconclusive, ELG1 repair inh inconclusive
Cc1cnn(CCC(=O)NNC(=S)Nc2ccc(F)cc2)c1	ELG1 repair inh inconclusive
Cc1cccc(CSC(=N)N)c1	ELG1 repair inh inconclusive
CCCS(=O)(=O)c1c(S(=O)(=O)CCC)c2cc(CC)ccn2c1C(=O)c1ccc(OC)cc1	none (no result: MCF10A rereplic, SW480 rerep, ELG1 repair inh)
COC(=O)c1ccc(/C=N/NC(=S)NC(C)C)cc1	MCF10A rereplic inconclusive, SW480 rerep 16.4µM, ELG1 repair inh inconclusive
Cc1cc(C)cc(C(=O)NCCC(=O)NCc2cc(=O)n(C)c(=O)n2C)c1	SW480 rerep inconclusive
COC(=O)C1CCN(C(=O)Nc2ccc(OC)cc2)CC1	none
CC(C)(C)c1ccc(/C=C2\SC(=O)N(CCNC(=O)c3cccc(S(=O)(=O)N4CCOCC4)c3)C2=O)cc1	KB-3-1 tox inconclusive, KB-V1 MDR tox inconclusive, ELG1 repair inh inconclusive
O=C(c1ccccc1)N1CCN(c2ncnc3c2cnn3-c2ccccc2)CC1	none
COc1ccc(S(=O)(=O)Nc2ccc(Cc3ccncc3)cc2)cc1OC	KB-3-1 tox inconclusive, KB-V1 MDR tox inconclusive

Screening data deposited in PubChem by National Center for Advancing Translational Sciences (NCATS).
